Hits are enriched below; roughly 1.5% of the tested compounds scored in any of these assays.
AF4-AF9 inh = inhibitors of AF4 peptide binding to AF9, primary screen, biochemical, AlphaScreen, biotin-AF4 peptide, FLAG-AF9, single point; Protein AF-9 (Homo sapiens), P42568; inhibition, % at 10 µM; 0.47% of 350,000 active; AID 651704, 2012;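 active = every replicate reaching a set inhibition limit, whatever the replicate mean, cut at about 25% in these data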;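 note: 0% = plate neutral control median and 100% = total signal loss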
miR-122 sensor = miR-122 Renilla sensor signal increase in Huh7, primary screen, miR-122 inhibitor project, cell-based, single point, plate reader; Huh7 miR-122 Renilla luciferase sensor, 48 h; neutral wells = 0, positive control = 100; activation (reporter increase), % at 12.5 µM; 0.3% of 340,000 active;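 active = mean replicate activation score at least 90 and every replicate individually at or above 90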;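 note: higher luciferase means less miR-122 activity so hits act as miR-122 inhibitors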
Casp6 inh = human caspase-6 inhibitors, primary screen, biochemical, VEID-R110 fluorescence, single point, set 2; P55212; purified caspase-6, Z-VEID-R110 cleavage fluorescence; inhibition, % at 12.5 µM; 0.53% of 350,000 active; AID 686996, 2013;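 active = mean inhibition across replicates at least about 35%, with every replicate also reaching that limit, limit read from the data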;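 note: 0% = median of neutral control wells and 100% = no fluorescence left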
RAD52 inh = RAD52 DNA annealing inhibitors, primary screen, biochemical, FRET, single point, set 2; recombinant RAD52 DNA annealing, FRET fluorescence; inhibition, % at 18.7 µM; AID 651710, 2012; 0.46% of 360,000 active; DNA repair protein RAD52 homolog (Homo sapiens), P43351;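 active = every replicate showing at least 50% inhibition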
NSD2 inh = NSD2 histone methyltransferase inhibitors, primary screen, biochemical, AlphaScreen, single concentration, set 2; Histone-lysine N-methyltransferase NSD2 (Homo sapiens), O96028; NSD2 peptide methylation, 120 min; inhibition, % at 12.5 µM; 0.54% of 310,000 active; AID 743445, 2014; in the data active = inhibition above about 50%
Active calls of the source: *; i = inactive; · = no result given; [ ] = dose if it differs, or a comment.

SMILES	AF4-AF9 inh	miR-122 sensor	Casp6 inh	RAD52 inh	NSD2 inh
O=c1[nH]n2c(=O)c3c([nH]c2c1N=Nc1cccc(Cl)c1)CCC3	·	-11	·	·	10
O=[N+]([O-])c1cccc2ccc(/C=C/c3ccc(Cl)cc3)nc12	8	·	5	-35	3
COc1cc(/C=C2\C(=N)N3N=C(S(C)(=O)=O)SC3=NC2=O)ccc1OCCOc1ccccc1C	8	-6	40*	-33	5
CN1N=C2c3ccccc3CCC2C1c1ccc(C(F)(F)F)cc1 (configuration not stated)	·	·	·	·	-1
Cc1cc(OC(=O)c2ccc(Cl)cc2Cl)c([N+](=O)[O-])c(=O)[nH]1	37*	-2	9	-11	·
CCOc1ccc(-c2nnc(SCC(=O)N3CCNC3=O)o2)cc1	28*	-7	-2	-5	-2
CN(Cc1ccccc1)S(=O)(=O)c1ccc(NC(=S)NC(=O)C(C)(C)C)cc1	3	5	0	-10	-3
COc1ccc2cc(C(c3nnnn3C3CCCC3)N3CCc4ccccc4C3)c(=O)[nH]c2c1 (configuration not stated)	·	-13	47*	-40	0
CC(CNC(=O)c1ccc(OC2CCN(Cc3ccccn3)CC2)cc1)c1ccccc1 (configuration not stated)	3	7	45*	-17	2
COc1ccc(NC(=O)N2CCCCN3[C@H](C2)[C@H](c2ccc(C#Cc4ccccc4)cc2)[C@@H]3CO)cc1	·	4[16.7 µM]	·	·	·
CS(=O)(=O)N1C[C@H](O)COC[C@@H]2O[C@H](CC(=O)NCc3ccc(-c4ccccc4)cc3)CC[C@H]21	15	-2[16.7 µM]	1	58*	·
CO[C@@H]1CN(C)C(=O)c2ccc(NC(=O)C3CC3)cc2OC[C@H](C)N(C(=O)c2ccccc2)C[C@H]1C	-2	·	2	-8	·
CNC[C@H]1OCCCC[C@@H](C)Oc2ccc(N(C)C)cc2C(=O)N([C@H](C)CO)C[C@@H]1C	1	-3[16.7 µM]	0	1	·
CN=C(Nc1ccc(Cl)cc1)c1cccc(C(F)(F)F)c1	·	10	·	·	0
C[C@H]1CN([C@@H](C)CO)C(=O)Cc2cc(NC(=O)Cn3cnnn3)ccc2O[C@@H]1CN(C)C(=O)Nc1ccc2c(c1)OCO2	-1	-2[16.7 µM]	2	-1	·
C[C@H]1CN([C@@H](C)CO)C(=O)Cc2cc(NS(=O)(=O)c3cn(C)cn3)ccc2O[C@H]1CN(C)Cc1ccc2c(c1)OCO2	·	8[16.7 µM]	·	·	·
COc1ccc(N2CCCC2)c(NC(=O)c2ccc([N+](=O)[O-])o2)c1	32*	2	4	-20	3
Cc1ccccc1N1Cc2ccccc2C1=O	0	0	1	-12	·
CC(=O)N1CCCc2cc(S(=O)(=O)N3CCCC(C(=O)NCc4ccccc4Cl)C3)ccc21 (configuration not stated)	32*	·	0	-27	18
CCCC(=O)Nc1ccc2c(c1)C(=O)N(C)C[C@@H](OC)[C@@H](C)CN(Cc1ccncc1)[C@H](C)CO2	·	4[16.7 µM]	·	·	·
O=C(NCCCN1CCCC1=O)c1cccc(S(=O)(=O)Nc2ccc(Br)cc2)c1	-8	110*	4	-1	-2
C[C@@H]1CN([C@H](C)CO)C(=O)c2cc(NC(=O)c3ccncc3)ccc2O[C@@H](C)CCCCO[C@@H]1CN(C)Cc1ccc(C(=O)O)cc1	-4	5[16.7 µM]	1	100*	·
C[C@@H]1CN([C@H](C)CO)C(=O)c2cc(NC(=O)Nc3ccc(F)cc3)ccc2O[C@@H]1CN(C)S(=O)(=O)c1cn(C)cn1	-9	32[16.7 µM]	-14	10	·
COc1ccc(NC(=O)Nc2ccc3c(c2)C(=O)N([C@@H](C)CO)C[C@@H](C)[C@@H](CN(C)CC2CC2)OCCCC[C@@H](C)O3)cc1	26*	-10[16.7 µM]	-6	25	·
Cc1c(C=O)c(Cl)n(C)c(=O)c1C#N	-3	·	51*	i	·
SMILES	AF4-AF9 inh	miR-122 sensor	Casp6 inh	RAD52 inh	NSD2 inh
CC1CCN(CCCNC(=O)c2cc3sccc3n2C)CC1	·	-9	·	·	12
CC(C)n1c(O)c(N=NC(=O)C2COc3ccccc3O2)c2ccccc21 (configuration not stated)	39*	2	0	-2	1
Cc1cccc(-c2nc(CCNC(=O)c3ccco3)cs2)c1	-2	-4	42*	-3	1
O=C(CSc1nnnn1-c1ccc(Cl)cc1)N1CCNC1=O	-6	·	-2	0	-6
COCC(=O)N1C[C@@H](C)[C@H](OC)CN(C)C(=O)c2cc(NC(=O)c3ccc(-c4ccccc4)cc3)ccc2OC[C@H]1C	2	·	0	-6	·
CO[C@@H]1CN(C)C(=O)c2ccc(NC(=O)CC(F)(F)F)cc2OC[C@@H](C)N(C(C)=O)C[C@@H]1C	-4	·	0	-30	·
COc1cccc(C(=O)Nc2nnc(-c3cccs3)o2)c1	45*	-1	-2	-20	·
Cc1cc(C(=O)Nc2cccc3c2O[C@@H](CN(C)CC2CCCCC2)[C@@H](C)CN([C@H](C)CO)C3=O)n(C)n1	-22	97*[16.7 µM]	4	20	·
CC[C@H](C)[C@H](NC(N)=O)C(=O)Nc1ccc(NC(C)=O)cc1	96*	-6	0	-9	-1
O=C(Nc1cccc(Cl)c1)N1[C@@H]2CNC[C@H]1C2c1ccc(-c2ccccc2)cc1 (some centres not stated)	-7	·	-2	53*	·
C[C@@H]1CCCCO[C@H](CN(C)C(=O)Nc2ccc3c(c2)OCO3)[C@@H](C)CN([C@@H](C)CO)C(=O)c2cc(NS(=O)(=O)c3ccccc3)ccc2O1	12	9[16.7 µM]	3	-4	·
CCCCn1c(N)c(N(CCOC)C(=O)c2cc(-c3ccco3)nc3ccccc23)c(=O)[nH]c1=O	1	-5	61*	-23	-1
COc1ccc(-c2nc(C#N)c(N3CCCCCC3)o2)cc1OC	27*	·	7	8	6
COc1ccccc1CNC(=O)C[C@H]1CC[C@H](NC(=O)CN(C)C)[C@@H](CO)O1	-2	·	1	-2	·
CN1CCN(C(=O)C[C@H]2CC[C@@H]3[C@@H](COc4ccc(NC(=O)C5CCCC5)cc4C(=O)N3C)O2)CC1	47*	·	0	2	·
Cc1cc(C)cc(NS(=O)(=O)c2ccc3oc(=O)ccc3c2)c1	·	105*	·	·	1

Screening data: PubChem, Broad Institute
